# Assay results: the supplement of paper PMC6992640
# ± gives the standard deviation of the averaged measurements.
# Columns and labels:
# Experiment in all cases: cell viability (% of vehicle); higher = less cytotoxic
# Details in all cases: 10 µM; 72 h
# HCI01 = system: HCI01 (cells of a triple-negative basal-like breast cancer xenograft)
# HCI03 = system: HCI03 (cells of an ER-positive luminal breast cancer xenograft)
# HCI09 = system: HCI09 (cells of a triple-negative luminal androgen receptor type breast cancer xenograft)
# HCI11 = system: HCI11 (cells of an ER-positive luminal breast cancer xenograft)
# HCI13 = system: HCI13 (cells of an ER-positive luminal breast cancer xenograft)
# HCI16 = system: HCI16 (cells of a triple-negative basal-like breast cancer xenograft)
# UCD52 = system: UCD52 (cells of a triple-negative basal-like breast cancer xenograft)
# WHIM2 = system: WHIM2 (cells of a triple-negative basal-like breast cancer xenograft)
# WHIM30 = system: WHIM30 (cells of a triple-negative basal-like breast cancer xenograft)
# 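Also: PDX cells carrying CMV promoter-driven luciferase, viability read as total photon flux per second by IVIS imaging following D-luciferin, vehicle control 0.1% DMSO.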
SMILES,cell viability (HCI01),cell viability (HCI03),cell viability (HCI09),cell viability (HCI11),cell viability (HCI13),cell viability (HCI16),cell viability (UCD52),cell viability (WHIM2),cell viability (WHIM30)
"Cc1[nH]c(C=C2C(=O)Nc3ccccc32)c(C)c1CCC(=O)O [TSU-68 (SU6668,Orantinib)]",79.2 ± 19,116,90.8 ± 25,106,60.8 ± 6.6,111,123 ± 18,60.9 ± 4.7,112 ± 13
CCCCC(C)(O)C/C=C/[C@H]1[C@H](O)CC(=O)[C@@H]1CCCCCCC(=O)OC (mixture of isomers) [Misoprostol],95 ± 25,120,107 ± 12,101,123 ± 9.4,112,96.6 ± 8.3,93.1 ± 9.9,107 ± 4.6
CC(CN1CC(=O)NC(=O)C1)N1CC(=O)NC(=O)C1 (stereo not given) [Dexrazoxane],83 ± 6.2,148,102 ± 20,92.4,110 ± 13,103,100.8 ± 0.77,75.7 ± 5.5,131.05 ± 0.028
CN1CCCC(n2nc(Cc3ccc(Cl)cc3)c3ccccc3c2=O)CC1.Cl (stereo not given) [Azelastine HCl],142 ± 46,106,101 ± 1.3,69.2,113 ± 22,116,57.6 ± 17,78.7 ± 8.4,94.9 ± 6.3
CC(C(=O)[O-])c1cccc(Oc2ccccc2)c1.CC(C(=O)[O-])c1cccc(Oc2ccccc2)c1.[Ca+2] (stereo not given) [Fenoprofen Calcium],112 ± 34,100,101 ± 7.6,94.3,121 ± 16,105,83 ± 3.5,98.7 ± 7.4,169 ± 11
O=C(CS(=O)Cc1ccco1)NCC=CCOc1cc(CN2CCCCC2)ccn1 (stereo not given) [Lafutidine],137 ± 32,136,107 ± 3.1,108,190 ± 46,119,89.1 ± 3.8,88.6 ± 19,114 ± 2
CC(c1ncncc1F)C(O)(Cn1cncn1)c1ccc(F)cc1F (stereo not given) [Voriconazole],121 ± 8.9,133,98.8 ± 11,121,137 ± 7.1,115,106 ± 22,105 ± 9.5,137 ± 22
CC(C)(Sc1cc(C(C)(C)C)c(O)c(C(C)(C)C)c1)Sc1cc(C(C)(C)C)c(O)c(C(C)(C)C)c1 [Probucol],83.1 ± 22,129,116 ± 8.1,89.7,94.85 ± 0.74,103,93.68 ± 0.28,90.5 ± 23,113 ± 1.5
COCC1=C(C(=O)OC(C)OC(=O)OC(C)C)N2C(=O)[C@@H](NC(=O)/C(=N\OC)c3csc(N)n3)[C@H]2SC1 (stereo not given in full) [Cefpodoxime Proxetil],106 ± 3.7,176,102 ± 11,103,109 ± 18,133,99.2 ± 12,106 ± 3.2,105 ± 12
CCC1=CC2CN(C1)Cc1c([nH]c3ccccc13)C(C(=O)OC)(c1cc3c(cc1OC)N(C)C1C(O)(C(=O)OC)C(OC(C)=O)C4(CC)C=CCN5CCC31C54)C2 (stereo not given) [Vinorelbine],100 ± 15,105,70.5 ± 25,78.5,46 ± 4.7,167,57.5 ± 23,60.5 ± 12,96.7 ± 3.6
Cc1nnc(SCC2=C(C(=O)[O-])N3C(=O)[C@@H](NC(=O)Cn4cnnn4)[C@H]3SC2)s1.[Na+] [Cefazolin (sodium salt)],115 ± 6.6,131,97.4 ± 9.4,85.9,125 ± 18,126,119 ± 12,104 ± 6,129 ± 8.7
CCCNC(C)C(=O)Nc1ccccc1C.Cl (stereo not given) [Prilocaine hydrochloride],147 ± 18,117,112.29 ± 0.067,113,83.1 ± 5.5,122,102 ± 16,102 ± 6.2,135 ± 5
CC(C(=O)O)c1ccc2c(c1)Cc1cccnc1O2 (stereo not given) [Pranoprofen],113 ± 13,128,93.6 ± 16,78.6,123 ± 16,125,98.8 ± 19,110 ± 3.3,111 ± 22
"CC(CN1CC(=O)NC(=O)C1)N1CC(=O)NC(=O)C1.Cl (stereo not given) [Dexrazoxane HCl (ICRF-187, ADR-529)]",64.8 ± 50,134,107 ± 3.7,97.9,96.3 ± 1.9,84.2,96.1 ± 14,70.2 ± 19,114 ± 1.9
CCn1cc(C(=O)O)c(=O)c2cc(F)c(N3CCNCC3)nc21 [Enoxacin (Penetrex)],101 ± 5.7,144,102 ± 13,109,104 ± 12,91,79.6 ± 0.81,85.5 ± 12,98.8 ± 2.7
CCC(CC)C(NC(C)=O)C1C(N=C(N)N)CC(C(=O)O)C1O (stereo not given) [Peramivir],112 ± 9.2,110,91.2 ± 18,98,102 ± 20,78.9,81.6 ± 14,97.5 ± 6.7,136 ± 24
NCCCC(O)(P(=O)([O-])O)P(=O)(O)O.[Na+] [Alendronate sodium],102 ± 7.7,111,95.1 ± 18,97.3,97.6 ± 3.9,97.1,79 ± 5.8,93.7 ± 13,116 ± 8.4
Nc1ccc(S(=O)(=O)Nc2ccccn2)cc1 [Sulfapyridine],111.2 ± 0.17,131,101 ± 2.1,92.6,138 ± 15,147,113 ± 19,100 ± 0.64,120 ± 12
O=N[O-].[Na+] [Sodium Nitrite],104 ± 6.4,95.5,90.5 ± 4.7,91.5,55.8 ± 2.9,108,84 ± 5.8,114 ± 17,116 ± 21
CN1C(C(=O)Nc2ccccn2)=C(O)c2sc(Cl)cc2S1(=O)=O [Lornoxicam],95.2 ± 8.9,111,84.7 ± 25,85.6,82.4 ± 9.6,98.4,86.2 ± 5.5,112 ± 2.6,99.1 ± 6.5
